Records with an inconclusive call do not appear. The source made the active and inactive calls. Unless noted, the call rests on the fitted dose curve; in most records, active means well fitted curve in the direction sought with a large enough effect; inconclusive means small, poorly fitted or top-dose-only effect, or another doubt; inactive means no such curve, though single readings can be large; an effect the other way counts as inactive or inconclusive.
Columns and labels:
[1] = AP1 Signaling Pathway (AID 357; active means well fitted curve in either direction with a large enough effect, not every such curve was filed as active;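 further: ME-180 reporter cells stimulated with EGF at its EC50 level; on the % scale 0 is the no-effect control and ±100 the full control effect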); details: ME-180 AP-1-bla reporter, EGF-induced, beta-lactamase ratio, 5 h; at 38 µM (top of the series)
Procedure, shortened: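 Beta-lactamase reporter under AP-1 response element, ME-180 background. Stimulus: EC50 EGF. Compound exposure 5 h, 37 °C. Detection: CCF4, 2.5 h RT, 460/530 nm. Values: AC50 from titration.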

[2] = biological target: Cytochrome P450 1A2 (Homo sapiens) (UniProt P05177); assay: p450-cyp1a2 (AID 410; calls by dose curve;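 further: -100% = full effect of reference inhibitor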)
Sequence of Cytochrome P450 1A2 (Homo sapiens) (P05177 whole entry, looked up): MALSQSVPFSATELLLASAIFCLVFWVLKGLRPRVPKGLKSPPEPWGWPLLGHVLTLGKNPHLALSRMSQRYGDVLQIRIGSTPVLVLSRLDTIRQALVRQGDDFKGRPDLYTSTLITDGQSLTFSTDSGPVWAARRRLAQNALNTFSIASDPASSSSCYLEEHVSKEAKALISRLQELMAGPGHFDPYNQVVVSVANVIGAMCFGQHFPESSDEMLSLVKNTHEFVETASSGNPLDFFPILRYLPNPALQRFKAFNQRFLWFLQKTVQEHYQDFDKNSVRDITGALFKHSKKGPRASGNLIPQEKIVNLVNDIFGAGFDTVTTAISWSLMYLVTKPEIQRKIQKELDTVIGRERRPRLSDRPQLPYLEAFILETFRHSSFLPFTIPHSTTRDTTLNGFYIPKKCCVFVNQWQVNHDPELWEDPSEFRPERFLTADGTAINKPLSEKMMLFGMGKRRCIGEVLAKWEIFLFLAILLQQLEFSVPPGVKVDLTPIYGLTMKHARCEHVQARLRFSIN
Procedure, shortened: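 O-Demethylation of luciferin 6' methyl ether by human CYP1A2 is monitored as luciferase luminescence. Substrate sits at Km (100uM); enzyme is 20nM. Values are scaled to 57 uM furafylline as maximal inhibition.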

[3] = NFAT Signaling Pathway (AID 444; active means well fitted curve in either direction with a large enough effect, not every such curve was filed as active;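 further: carbachol stimulus at about its EC50 of 1 µM final; on the % scale 0 is the no-effect control and ±100 the full control effect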); details: Jurkat NFAT-bla M1, carbachol, beta-lactamase ratio, 5 h; at 38 µM (top of the series)
Procedure, shortened: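 Read-out: CCF4 FRET ratio (460 nm/530 nm) after 1 h RT dye loading, used for %activity and AC50 from titration series. Cells: Jurkat NFAT-β-lactamase/M1 line, treated with compound plus 1 uM carbachol for 5 h, 37 °C.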

[4] = Stat Signaling Pathway (AID 446; active means well fitted curve in either direction with a large enough effect, not every such curve was filed as active;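 further: ME-180 cervical cancer cells given 40 pM IL-6 alongside compound; SIE-controlled beta-lactamase reporter measured as 460/530 nm FRET emission ratio; on the % scale 0 is the no-effect control and ±100 the full control effect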); details: ME-180 (cervical carcinoma) SIE beta-lactamase reporter, IL-6 stimulated, 5 h; at 38 µM (top of the series)
Procedure, shortened: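 Emission at 460 and 530 nm (excitation 405 nm) reports SIE-controlled beta-lactamase in ME-180 cells. Cells received compound with 40 pM IL-6 for 5 hrs at 37 C; data scaled between 300 pM IL-6 and 125 nM JAK-inhibitor controls.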

[5] = biological target: Glucocorticoid receptor (Homo sapiens) (UniProt P04150); assay: GR-GFP Redistribution (AID 450;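 active means compounds whose dose series gives a full or clear partial fitted curve of increased nuclear translocation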; further: potency means the concentration at half of the fitted maximal effect); details: U2OS GR-GFP nuclear translocation, laser cytometry, 2 h
Sequence of Glucocorticoid receptor (Homo sapiens) (P04150 whole entry, looked up, the tested form may be a part): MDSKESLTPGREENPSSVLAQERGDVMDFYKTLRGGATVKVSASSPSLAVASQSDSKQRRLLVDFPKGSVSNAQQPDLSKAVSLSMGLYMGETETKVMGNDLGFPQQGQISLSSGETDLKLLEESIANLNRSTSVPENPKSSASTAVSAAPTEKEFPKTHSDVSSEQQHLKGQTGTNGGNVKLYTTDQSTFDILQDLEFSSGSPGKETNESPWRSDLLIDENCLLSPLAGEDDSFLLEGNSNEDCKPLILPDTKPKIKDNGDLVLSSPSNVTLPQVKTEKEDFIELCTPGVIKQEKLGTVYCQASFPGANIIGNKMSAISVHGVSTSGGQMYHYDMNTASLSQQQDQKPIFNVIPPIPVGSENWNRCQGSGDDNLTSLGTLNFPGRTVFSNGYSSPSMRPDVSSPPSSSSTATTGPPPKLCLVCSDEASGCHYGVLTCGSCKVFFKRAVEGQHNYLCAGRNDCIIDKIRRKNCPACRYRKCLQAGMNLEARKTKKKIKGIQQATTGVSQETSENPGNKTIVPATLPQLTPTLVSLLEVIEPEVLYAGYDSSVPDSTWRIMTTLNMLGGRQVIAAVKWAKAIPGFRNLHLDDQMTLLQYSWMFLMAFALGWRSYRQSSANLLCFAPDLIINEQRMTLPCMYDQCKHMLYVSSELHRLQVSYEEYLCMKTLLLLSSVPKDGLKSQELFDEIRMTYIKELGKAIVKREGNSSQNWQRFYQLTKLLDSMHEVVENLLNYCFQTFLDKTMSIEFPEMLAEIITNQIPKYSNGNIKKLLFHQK

[6] = biological target: Glucocorticoid receptor (Homo sapiens) (UniProt P04150); assay: GR-EFC Redistribution (AID 451; calls by dose curve; further: potency means the concentration at half of the fitted maximal effect); details: CHO-K1 GR-EFC translocation, beta-gal luminescence, 2 h
Procedure, shortened: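 Translocation of GR-ED fusion to nuclear EA restores b-gal, read by luminescence after 1 h room-temperature detection. Engineered CHO-K1 biosensor cells, 1,000/well, exposed 2 h at 37 C to titrations up to 46 uM final.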

[7] = biological target: Mitogen-activated protein kinase 10 (Mus musculus) (UniProt Q61831); assay: JNK3 AlphaScreen Assay (AID 530; active means well fitted curve in either direction with a large enough effect, not every such curve was filed as active;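 further: kinase came from lysate of stimulated human HepG2 cells; signal reports phosphorylation of biotinylated GST-cJun 1-79 at Ser73 with 10 µM ATP; on the % scale 0 is the no-effect control and ±100 the full control effect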)
Procedure, shortened: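 qHTS titrations with 15 min compound pre-incubation before adding ATP (10 uM final). Read-out: AlphaScreen of Ser73-phosphorylated biotin-GST-cJun using HepG2 lysate JNK3 activated by IL-1β and TNFα.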

[8] = biological target: 3',5'-cyclic-AMP phosphodiesterase 4B (Homo sapiens) (UniProt Q07343); assay: qHTS Assay for Inhibitors of PDE-IV (AID 607; active means well fitted activation curve with a large enough effect in the main read-out, with a control signal flat, not every such curve was filed as active; further: % of control where 0% means no effect)
Sequence of 3',5'-cyclic-AMP phosphodiesterase 4B (Homo sapiens) (Q07343 whole entry, looked up): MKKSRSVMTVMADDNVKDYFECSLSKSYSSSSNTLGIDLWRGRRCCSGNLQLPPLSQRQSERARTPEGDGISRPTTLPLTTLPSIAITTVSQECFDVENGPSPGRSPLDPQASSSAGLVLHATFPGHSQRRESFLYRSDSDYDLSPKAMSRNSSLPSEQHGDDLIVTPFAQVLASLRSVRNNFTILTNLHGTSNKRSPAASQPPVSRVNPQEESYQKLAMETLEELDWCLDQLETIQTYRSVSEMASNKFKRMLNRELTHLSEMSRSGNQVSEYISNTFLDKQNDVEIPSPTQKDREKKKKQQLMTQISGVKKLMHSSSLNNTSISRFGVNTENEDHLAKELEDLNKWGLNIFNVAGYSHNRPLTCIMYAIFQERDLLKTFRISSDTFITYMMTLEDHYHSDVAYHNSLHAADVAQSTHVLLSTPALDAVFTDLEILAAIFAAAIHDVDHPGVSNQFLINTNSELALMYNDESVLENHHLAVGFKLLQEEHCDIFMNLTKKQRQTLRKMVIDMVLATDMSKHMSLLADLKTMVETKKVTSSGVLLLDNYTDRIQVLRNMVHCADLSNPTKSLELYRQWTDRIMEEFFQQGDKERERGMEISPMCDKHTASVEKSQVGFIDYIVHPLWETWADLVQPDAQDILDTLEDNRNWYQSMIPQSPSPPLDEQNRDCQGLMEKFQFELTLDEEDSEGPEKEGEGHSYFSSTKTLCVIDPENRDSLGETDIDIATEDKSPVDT
Procedure, shortened: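 The readout is membrane depolarisation from a cAMP-sensing CNG channel, detected with a potential dye at ex 535/em 590. Cells were HEK293-derived (endogenous PDE-IV) at 1000 cells/well, titrated up to 22.9 uM final.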

[9] = biological target: Guanine nucleotide-binding protein G(i) subunit alpha-1 (Homo sapiens) (UniProt P63096); assay: qHTS Assay for Inhibitors of RGS12 GoLoco Motif Activity (Green Fluorophore) (AID 879);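 further: 0% = labeled peptide with Gαi1 and full inhibition = labeled peptide alone without protein; negative values mean loss of peptide binding seen as reduced polarization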
Sequence of Guanine nucleotide-binding protein G(i) subunit alpha-1 (Homo sapiens) (P63096 whole entry, looked up): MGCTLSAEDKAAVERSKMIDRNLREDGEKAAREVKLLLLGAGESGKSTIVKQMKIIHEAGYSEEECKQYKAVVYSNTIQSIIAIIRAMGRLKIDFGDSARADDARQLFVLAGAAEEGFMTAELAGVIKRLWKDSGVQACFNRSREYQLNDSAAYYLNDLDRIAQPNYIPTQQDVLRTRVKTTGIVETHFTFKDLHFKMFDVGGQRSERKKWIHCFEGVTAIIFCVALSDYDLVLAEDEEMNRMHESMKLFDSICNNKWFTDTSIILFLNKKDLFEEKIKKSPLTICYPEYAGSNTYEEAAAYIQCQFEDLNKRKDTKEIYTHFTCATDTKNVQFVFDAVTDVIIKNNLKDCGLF
Procedure, shortened: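 A drop in FITC polarization marked displacement of the FITC-tagged RGS12 GoLoco peptide (10 nM) from Gαi1 (50 nM). Compounds were incubated 10 min at room temperature in Tris pH 7.5 buffer containing 150 mM NaCl, 0.1 mM GDP and 0.05% NP40; unlabeled peptide titration served as control.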

[10] = biological target: Cytochrome P450 3A4 (Homo sapiens) (UniProt P08684); assay: qHTS Assay for Activators of Cytochrome P450 3A4 (AID 885); further: nearly all actives have a fitted effect of over 65% in size
Sequence of Cytochrome P450 3A4 (Homo sapiens) (P08684 whole entry, looked up): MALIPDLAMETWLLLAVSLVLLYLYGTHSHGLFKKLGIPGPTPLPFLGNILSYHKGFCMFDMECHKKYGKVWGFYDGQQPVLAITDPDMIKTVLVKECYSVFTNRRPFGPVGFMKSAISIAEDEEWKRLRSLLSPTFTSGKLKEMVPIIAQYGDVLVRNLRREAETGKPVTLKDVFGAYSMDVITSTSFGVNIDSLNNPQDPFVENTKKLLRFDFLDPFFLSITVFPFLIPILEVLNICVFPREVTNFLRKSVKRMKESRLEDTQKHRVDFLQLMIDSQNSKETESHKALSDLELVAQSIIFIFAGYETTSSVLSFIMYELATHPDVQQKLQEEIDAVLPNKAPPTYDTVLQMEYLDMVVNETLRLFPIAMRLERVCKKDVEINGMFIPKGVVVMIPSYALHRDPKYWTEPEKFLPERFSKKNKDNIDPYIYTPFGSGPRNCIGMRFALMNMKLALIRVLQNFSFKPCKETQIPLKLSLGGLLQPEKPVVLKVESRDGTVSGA
Procedure, shortened: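 Activators are scored by enhanced luminescence from CYP3A4 conversion of luciferin-PPXE (25uM, equal to KM) to luciferin, after 60 min at RT with an NADPH-regenerating system.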

[11] = qHTS Assay for Identification of Small Molecule Agonists for Thrombopoietin (TPO) Signaling Pathway (AID 917); further: on the % scale 0 is the no-effect control and ±100 the full control effect
Procedure, shortened: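 Cell-based luciferase reporter screen. Mouse Ba/F3 line stably expressing human TPO receptor; IL-3 removed overnight before plating. Co-treatment with compound and EC50 TPO (26 pM), 24 hrs at 37 C, then luminescence.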

[12] = biological target: Muscarinic acetylcholine receptor M1 (Rattus norvegicus) (UniProt P08482); assay: qHTS Assay for Antagonists of Acetylcholine Muscarinic M1 Receptor: Kinetic Measurement of Intracellular Calcium Response (AID 943);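 further: Fluo-4 calcium signal as peak divided by basal fluorescence over 4 min; nearly all actives have a fitted effect of over 75% in size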
Sequence of Muscarinic acetylcholine receptor M1 (Rattus norvegicus) (P08482 whole entry, looked up): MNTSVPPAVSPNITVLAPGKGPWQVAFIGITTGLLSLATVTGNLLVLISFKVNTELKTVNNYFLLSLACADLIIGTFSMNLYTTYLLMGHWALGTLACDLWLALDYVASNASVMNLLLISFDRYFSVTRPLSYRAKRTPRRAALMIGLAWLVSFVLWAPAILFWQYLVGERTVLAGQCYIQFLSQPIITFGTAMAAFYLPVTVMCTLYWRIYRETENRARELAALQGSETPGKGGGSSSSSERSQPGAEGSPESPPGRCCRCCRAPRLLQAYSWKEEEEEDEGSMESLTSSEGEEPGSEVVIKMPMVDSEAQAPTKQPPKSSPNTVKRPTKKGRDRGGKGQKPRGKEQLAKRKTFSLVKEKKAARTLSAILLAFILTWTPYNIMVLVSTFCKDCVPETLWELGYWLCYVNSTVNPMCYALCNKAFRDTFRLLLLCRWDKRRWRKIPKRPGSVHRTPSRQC
Procedure, shortened: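 Antagonism is measured as inhibition of the carbachol-evoked calcium rise in CHO cells transfected with rat M1. Cells are dye-loaded, exposed to compound for 10 min, then stimulated with 100 nM carbachol (EC80).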

[13] = biological target: Muscarinic acetylcholine receptor M1 (Rattus norvegicus) (UniProt P08482); assay: qHTS Assay for Antagonists of Acetylcholine Muscarinic M1 Receptor: Measurement of IP-One Response (AID 944); further: nearly all actives have a fitted effect of over 75% in size
Procedure, shortened: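 Antagonist mode with rat M1 receptor transfected into CHO cells. Compound is added first for 10 min, carbachol at its EC80 follows for 30 min, and lysis reagents then allow TR-FRET detection of accumulated IP1.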

[14] = biological target: Pyruvate kinase (Leishmania mexicana) (UniProt Q27686); assay: qHTS Validation Assay for Inhibitors of Leishmania Mexicana Pyruvate Kinase (AID 945);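 further: 0% = DMSO only neutral control wells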
Procedure, shortened: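 qHTS eight-point titrations against 0.2 nM LmPYK (E451W) in imidazole buffer pH 7.2 with 0.5 mM PEP, 0.1 mM ADP; 1 h, room temperature. Readout: PKLight luminescence, normalized to neutral DMSO wells.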

[15] = biological target: Pyruvate kinase PKM (Homo sapiens) (UniProt P14618); assay: qHTS Assay for Activators of Human Muscle Pyruvate Kinase (AID 954; active means well fitted curve in the direction sought with a large enough effect, not every such curve was filed as active;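 further: 0% = uninhibited enzyme and -100% = no enzyme or full thiadiazolimine inhibition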)
Sequence of Pyruvate kinase PKM (Homo sapiens) (P14618 whole entry, looked up): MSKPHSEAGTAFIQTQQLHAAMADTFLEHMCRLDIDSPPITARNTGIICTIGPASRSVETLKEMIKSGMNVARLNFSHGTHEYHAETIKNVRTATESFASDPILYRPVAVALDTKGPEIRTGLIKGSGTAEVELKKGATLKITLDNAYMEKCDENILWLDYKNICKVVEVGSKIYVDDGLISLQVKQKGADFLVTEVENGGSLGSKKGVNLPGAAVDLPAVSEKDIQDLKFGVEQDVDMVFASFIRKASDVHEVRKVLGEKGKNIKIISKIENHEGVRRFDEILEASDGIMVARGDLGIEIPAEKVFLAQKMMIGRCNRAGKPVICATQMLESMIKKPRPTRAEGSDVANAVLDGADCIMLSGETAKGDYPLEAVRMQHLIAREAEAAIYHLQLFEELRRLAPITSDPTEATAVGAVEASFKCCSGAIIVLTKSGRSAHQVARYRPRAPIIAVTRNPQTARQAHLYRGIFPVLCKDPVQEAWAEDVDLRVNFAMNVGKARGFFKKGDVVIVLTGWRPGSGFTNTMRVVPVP
Procedure, shortened: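 PKM2, human, >95% pure, 0.1 nM; PEP 0.5 mM (Km), ADP 0.1 mM; 50 mM imidazole pH 7.2, 50 mM KCl, 0.01% Tween 20, 0.05% BSA; 1 h RT; luciferase luminescence readout.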

[16] = biological target: Alpha-galactosidase A (Homo sapiens) (UniProt P06280); assay: Counterscreen for Glucocerebrosidase Inhibitors: qHTS Assay for Human alpha-Galactosidase at pH 4.5 (AID 992); further: 0% is about no effect
Sequence of Alpha-galactosidase A (Homo sapiens) (P06280 whole entry, looked up): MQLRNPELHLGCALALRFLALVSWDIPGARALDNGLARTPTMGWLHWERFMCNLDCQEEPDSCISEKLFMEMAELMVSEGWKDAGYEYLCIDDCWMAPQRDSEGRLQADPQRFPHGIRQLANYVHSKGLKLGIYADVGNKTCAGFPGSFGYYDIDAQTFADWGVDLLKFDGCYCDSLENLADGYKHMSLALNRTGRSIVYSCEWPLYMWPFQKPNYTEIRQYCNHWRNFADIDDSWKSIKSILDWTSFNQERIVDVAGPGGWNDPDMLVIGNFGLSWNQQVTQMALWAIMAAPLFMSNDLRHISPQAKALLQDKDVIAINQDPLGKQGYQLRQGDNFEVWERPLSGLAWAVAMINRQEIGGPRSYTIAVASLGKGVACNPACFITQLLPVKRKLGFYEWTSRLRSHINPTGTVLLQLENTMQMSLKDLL
Procedure, shortened: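 Fluorogenic 4-MU alpha-D-galactoside (80 uM) hydrolysis, 2 nM enzyme, pH 4.5 citrate buffer + 0.005% Tween-20; 20 min RT; NaOH/glycine pH 10 stop; Ex365/Em440. Compounds titrated 0.7 nM–77 uM; Hill-equation AC50.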

[17] = biological target: alpha-glucosidase (Oryza sativa, rice) (UniProt Q653V4); assay: Counterscreen for Glucocerebrosidase Inhibitors: qHTS Assay for Rice alpha-Glucosidase at pH 5.0 (AID 997);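 further: 0% = full activity with enzyme and -100% = basal without enzyme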
Procedure, shortened: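 Endpoint fluorogenic assay at pH 5.0: compounds (0.7 nM to 77 uM) titrated against 4 nM rice enzyme and 400 uM 4-MU-alpha-glucoside for 20 min at room temperature; NaOH/glycine stop, read ex 365/em 440 nm, Hill-fitted AC50.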

[18] = Validation of Assay for Modulators of Lamin A Splicing (AID 1459; active means well fitted curve in the direction sought with a large enough effect in the signal ratio; the % refers to the signal ratio;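 further: cells exposed to compound for two days before reading; 0% is about no effect; ratio rise marks activators and ratio drop marks inhibitors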)
Procedure, shortened: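 HeLa S3 lamin A-EGFP/DsRed2 stable clone, 600 cells/well, Opti-MEM 2% FBS; compounds by pin tool; 48 hrs, 37 °C/5% CO2; Acumen 488 nm scan, objects 10-100 um; GFP/RFP intensity ratio.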

[19] = biological target: DNA repair nuclease/redox regulator APEX1 (Homo sapiens) (UniProt P27695); assay: qHTS Validation Assay for Inhibitors of the Human Apurinic/apyrimidinic Endonuclease 1 (APE1) (AID 1705)
Sequence of DNA repair nuclease/redox regulator APEX1 (Homo sapiens) (P27695 whole entry, looked up): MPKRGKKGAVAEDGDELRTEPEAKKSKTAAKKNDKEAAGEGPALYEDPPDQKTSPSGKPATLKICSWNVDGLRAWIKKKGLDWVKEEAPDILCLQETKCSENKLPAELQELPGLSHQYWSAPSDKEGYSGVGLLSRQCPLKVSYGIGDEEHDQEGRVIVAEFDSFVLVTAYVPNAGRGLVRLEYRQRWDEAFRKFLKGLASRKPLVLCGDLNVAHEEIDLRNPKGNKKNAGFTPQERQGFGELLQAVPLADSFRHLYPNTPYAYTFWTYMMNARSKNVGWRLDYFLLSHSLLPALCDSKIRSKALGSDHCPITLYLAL
Procedure, shortened: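 qHTS, 1536-well. APE1 + cpd 15 min RT → 50 nM TAMRA/BHQ-2 THF-abasic dsDNA substrate → kinetic fluorescence, 3 reads/60 s; delta(read3−read1) = reaction progress. No-enzyme buffer = negative control.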

[20] = Counterscreen for APE1 Inhibitors: Fluorescent Dye Displacement Validation Assay (AID 1707);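 further: plate controls were ThO with dsDNA and no compound for no effect and ThO without dsDNA for full effect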
Procedure, shortened: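 Endpoint fluorescence read at 480 nm excitation / 540 nm emission; DNA-binding compounds lower signal by displacing 250 nM Thiazole Orange from 50 nM dsDNA containing a tetrahydrofuran abasic site, Tris-HCl pH7.5 buffer with NaCl and MgCl2.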

COC(=O)c1c(-c2cc(OC)c(OC)c(OC)c2)c2ccnc(OCc3ncccn3)c2c(=O)n1Cc1ccnc(C)c1
inactive: activity change, negative = inhibition [1] -4.4% | Potency [2] | activity change, negative = inhibition [3] 4.39% | activity, negative = inhibition [4] -8.52% | Potency [5] > 46 µM | Potency [6] > 46 µM | Potency [7] | Potency [8] | outcome [9] | Potency [10] | Potency [11] | Potency [12] | Potency [13] | Potency [14] | outcome [15] | outcome [16] | outcome [17] | outcome [18] | Potency [19] | Potency [20]

— PubChem BioAssay (NCATS)
